Source: PubChem BioAssay (ICCB-Longwood Screening Facility, Harvard Medical School)
This is one part of a sample in which hits are shown more often than they occur.
Sa helicase inh: S. aureus DNA helicase inhibition; purified S. aureus helicase, fluorescence unwinding assay; inhibition, % (test concentration not listed); 120,000 tested, 0.05% active; in the data active = inhibition above about 25%, passing the limit was not always enough
Sa growth 42C: inhibitors of Staphylococcus aureus growth at 42 °C; S. aureus RN4220 growth, OD600, 20 h; hits give low values; relative growth, % (no concentration beside the values); 170,000 tested, 0.53% active; AID 720641;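 active = relative growth at most 50% at the other temperature and 20+ points below 30 °C, or under 10% at both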
Large screens that a line does not name were inactive; ! = not active in a repeat.

CC1COC2=C(N3CCN(C)CC3)C(F)=CC3C(=O)C(C(=O)O)=CN1C23 (stereo unspecified)	Sa growth 42C -0.5
O=C(/C=C/C(=O)c1ccccc1)c1ccccc1	Sa growth 42C -0.4
O=C(Nc1nnc(C(F)(F)F)s1)c1ccccc1	none
CC(C)C(NC(=O)COc1ccccc1)C(C)C	none
CCCCCCNC(=O)n1cc(F)c(=O)[nH]c1=O	Sa growth 42C 1.1 (no result: Sa helicase inh)
O=C(O)C1CCC(CNc2cc(=O)oc3ccccc23)CC1 (stereo unspecified)	none
CCN(CC)C(=O)Oc1ccccc1	none
COC(=O)c1ccc2[nH]c3c(c2c1)CCCC3	none
Oc1c(C(Nc2ccccn2)c2ccccc2F)ccc2cccnc12 (stereo unspecified)	none (no result: Sa helicase inh)
Cc1onc(-c2ccccc2Cl)c1C(=O)N[C@@H]1C(=O)N2[C@@H]1SC(C)(C)[C@@H]2C(=O)O	Sa growth 42C 0.0 (no result: Sa helicase inh)
CCn1c(C)c(C2N3CC4(C)CN2CC(C)(C3)C4=O)c2ccccc21 (stereo unspecified)	none (no result: Sa helicase inh)
CCC(=O)Nc1nnc(-c2cccc(OC)c2)o1	Sa growth 42C 0.6
CCNc1nc(NC(C)C)nc(OCCNC(=O)COc2ccc(Cl)cc2C)n1	none
O=C1CC(c2nc3ccccc3[nH]2)CN1c1cccc2ccccc12 (stereo unspecified)	none
CCN1CCN(c2cc3c(cc2F)c(=O)c(C(=O)O)cn3C2CC2)CC1	Sa growth 42C -0.9 (no result: Sa helicase inh)
CCOC(=O)CC(N)=S	none
CC(C)(C)C1CCc2c(sc(NC(=O)CSc3nnc(-c4ccncc4)o3)c2C#N)C1 (stereo unspecified)	none
CC1(C)C(C(=O)O)N2C(=O)CC2S1(=O)=O (stereo unspecified)	Sa growth 42C 27.1
CC(C)(C)c1cc(C(c2ccc(O)cc2)N2CCOCC2)cc(C(C)(C)C)c1O (stereo unspecified)	Sa growth 42C -1.3
Cn1cnc2cc(NCc3ccccc3Cl)ccc21	none
O=C(Nc1nnc(-c2ccc3c(c2)CCCC3)o1)C1CCCCC1	none (no result: Sa growth 42C)
COc1c(N2CCNC(C)C2)c(F)cc2c(=O)c(C(=O)O)cn(C3CC3)c12 (stereo unspecified)	Sa growth 42C -0.9 (no result: Sa helicase inh)
Cc1cc(C)n(-c2ccccc2)n1	none
N#C/C(=C\c1ccccc1)c1cccc(Cl)c1	Sa growth 42C 44 (no result: Sa helicase inh)
Cc1cc(C)[nH]c(=S)n1	none
Cc1c(C(=O)NCc2cccc(Cl)c2)oc2c1-c1[nH]ncc1CC2	none
O=C1OC(c2ccccc2)=C/C1=C/c1ccc(Cl)cc1	none
O=C(CSc1ccc(-c2cccs2)nn1)c1ccccc1	none
c1ccc(Nc2nc3nonc3nc2Nc2ccccc2)cc1	Sa growth 42C -1.6
Cc1cc(=O)n(-c2nc3ccccc3[nH]2)[nH]1	Sa growth 42C 8.3!
O=C(Oc1cccc2cccnc12)c1cccc(Cl)c1	none (no result: Sa growth 42C)
O=c1[nH]c2c(oc3ccc(Cl)cc32)c(=O)n1-c1ccccc1	none
Cn1c(=O)n(C)c2cc(N3CCCCC3)c(NC(=O)c3c(F)cccc3F)cc21	none (no result: Sa helicase inh)
O=C(N[C@@H](CO)[C@H](O)c1ccc([N+](=O)[O-])cc1)C(Cl)Cl	Sa growth 42C 0.2 (no result: Sa helicase inh)
CCc1ccc(NC(=S)NN(C)C)cc1	none
N#Cc1c(NC(=O)C(F)(F)F)sc2c1CCCC2	Sa growth 42C -1.0
OCc1ccc(OCc2ccc(F)cc2)cc1	none (no result: Sa helicase inh)
CC(=O)Nc1sc2c(c1C#N)CCC2	none
CC1CCc2c(N3CCC(O)CC3)c(F)cc3c(=O)c(C(=O)O)cn1c23 (stereo unspecified)	Sa growth 42C -1.0 (no result: Sa helicase inh)
CC(=O)Nc1nonc1NC(C)=O	none
Cc1ccc(NC(=O)C2CCN(C(=O)c3cnn(-c4ccccc4)c3-n3cccc3)CC2)cc1	none (no result: Sa helicase inh)
O=C(Nc1nnc(C2=COCCO2)o1)c1cccc2ccccc12	none
C(=Nc1cccnc1)c1c[nH]c2ccccc12	Sa growth 42C 8.3
CN1C(=O)/C(=C2\SC(=S)N(C)C2=O)SC1=S	none
CCCOC(=O)c1ccc(NC(=O)CO/N=C/c2nc3cc(Cl)ccc3o2)cc1	none
CCC(=O)Nc1nc2c(s1)CSc1ccccc1-2	Sa growth 42C 6.6
CCCCn1cnc2cc(NCc3ccccc3Cl)ccc21	Sa growth 42C 1.0 (no result: Sa helicase inh)
O=C(Nc1cccc(C(F)(F)F)c1)c1ccc2snnc2c1	none (no result: Sa helicase inh)
O=c1cc(-c2ccccc2)c2ccc(O)c(O)c2o1	Sa helicase inh 58 (no result: Sa growth 42C)
O=C(Nc1cccc(NC(=O)C2CC2)c1)C1CC1	none
Clc1ccccc1C(c1ccccc1)(c1ccccc1)n1ccnc1	Sa growth 42C 0.2 (no result: Sa helicase inh)
Cc1ccc(Cn2c(C(C)O)nc3ccccc32)cc1 (stereo unspecified)	none (no result: Sa growth 42C)
O=C(O)CCn1ccccc1=O	none
COc1ccc2sc(N(Cc3cccnc3)C(=O)C3CCCCC3)nc2c1	none (no result: Sa helicase inh)
OCc1ccc(N2CCCC2)cc1F	none
N#Cc1ccsc1NC(=O)c1cccnc1N1CCCC1	none
Cc1cccc(NC(=O)c2c(NC(=O)C(F)(F)F)sc3c2CCCCC3)c1	none (no result: Sa helicase inh)
